# The whole screen tested about 290,000 compounds, of which about 2,000 (0.69%) were called active. No stated cut-off is given here; in the data, active means activity change below about -30%; inactive means the rest, inconclusive results apart. The entries come from a sample that favours actives as a whole.
# Test: qHTS Assay for Inhibitors of Fructose-1,6-bisphosphate Aldolase from Giardia Lamblia: Coupling assay counterscreen
# Conditions: coupling enzyme system counterscreen, AmpLite Red fluorescence; at 58.2 µM (top of the series)
# Summary of the method: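 Coupling enzymes only (glyceraldehyde-3-phosphate) + compound, at 57.5 uM final, 10 min RT; add substrate/coupling/AmpLite Red mix, 20 min RT; fluorescence ex 525/em 598 nm. Actives flag coupling-system interference.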
# On the % scale 0 is the no-effect control and ±100 the full control effect.
row,Structure (SMILES),"activity change, negative = inhibition"
1,COc1c(O)ccc2c1CN1CCc3cc4c(cc3C1C2)OCO4 (configuration not stated),-31.7% (active)
2,C=C[C@](C)(O)CCC1C(=C)CCC2[C@@](C)(CO)CCC[C@@]12C (some centres not stated),1.09% (inactive)
3,Cc1ccc(/C=N/NC(=O)COc2ccccc2-c2ccccc2)cc1,0.851% (inactive)
4,Cc1ccc(CSCCNC(=O)CN(c2ccc(F)cc2)S(C)(=O)=O)cc1,-1.38% (inactive)
5,CCN(CC)CCn1c(N)c(S(=O)(=O)c2ccccc2)c2nc3ccccc3nc21,2.05% (inactive)
6,COC1=C(N2CCOCC2)C(=O)c2ccccc2C1=O,-31.1% (active)
7,O=C(NCc1ccccn1)c1ccc2nc(-c3ccco3)c(-c3ccco3)nc2c1,-38.7% (active)
8,CCOC(=O)c1c(C)[nH]c(C(=O)NCc2ccccc2OC)c1C,6.66% (inactive)
9,COc1ccc(N2C(=O)c3ccccc3NC2c2ccc(OC)c(CN3CCOCC3)c2)cc1 (configuration not stated),-1.28% (inactive)
10,C[C@H]1Cc2c(-c3ccccc3)nc3c(c2CO1)CN(S(=O)(=O)c1ccc(Cl)c2nonc12)CC3,2.12% (inactive)
11,C=C(C)CNC(=S)N/N=C/c1ccccc1OCC(=O)O,7.3% (inactive)
12,CN(C)/C=C1/Nc2ccccc2C1=O,-30.5% (active)
13,O=[N+]([O-])c1ccc(N/N=C/c2ccccc2)cc1,1.24% (inactive)
14,CCCN1CCC(=O)N(C(CSc2ccc(C)cc2)Cc2ccccc2)CC1 (configuration not stated),2.31% (inactive)
15,CC(=O)N1CCc2c(sc(NC(=O)CCS(=O)(=O)c3ccccc3)c2C#N)C1,1.84% (inactive)
16,O=[N+]([O-])c1ccc(N(CCO)Cc2ccccc2)c([N+](=O)[O-])c1,-1.63% (inactive)
17,COc1ccc(CNC(=O)C(C)NCc2ccccc2Cl)cc1 (configuration not stated),-0.161% (inactive)
18,Cc1cc(C)cc(C#CC2C=CC(Oc3ccc(C4CCCC4)cc3)C(CO)O2)c1 (configuration not stated),-0.466% (inactive)
19,CCOC(=O)C1=C(C(=O)OCC)C(C(=O)OCC)N(S(=O)(=O)C(F)(F)F)c2ccccc21 (configuration not stated),0.565% (inactive)
20,CCOC(=O)C1=NO[C@@]2(C=C(Br)C(=O)[C@H]3O[C@H]32)C1,1.71% (inactive)
21,Nc1ccc2nc3c(=O)[nH]c(=S)[nH]c3nc2c1,-35.7% (active)
22,CN(NS(=O)(=O)c1cccs1)c1ncc(C(F)(F)F)cc1Cl,1.61% (inactive)
23,Cc1ccc(C(=O)Nc2cccc3ncccc23)cc1[N+](=O)[O-],0.485% (inactive)
24,O=C(NCc1ccccc1Cl)c1ccc2c(=O)n(CC3CCCO3)c(=S)[nH]c2c1 (configuration not stated),2.3% (inactive)
25,COc1cccc(-c2coc3cc4oc(=O)c(CC(=O)O)c(C)c4cc23)c1,12.3% (inactive)
26,O=C(/C=C/c1ccc(N2CCOCC2)cc1)c1ccccc1,-2.68% (inactive)

row,Structure (SMILES),"activity change, negative = inhibition"
1,O=C(CCCn1c(SCC(=O)c2ccccc2)nc2ccccc2c1=O)NCC1CCCO1 (configuration not stated),-0.079% (inactive)
2,O=C(NCc1ccco1)O[C@@H]1C(=O)c2cc(Br)ccc2O[C@H]1c1ccc2c(c1)OCO2,-0.223% (inactive)
3,CC1C(=O)C(C)C(c2ccc(O)cc2)NC1c1ccc(O)cc1 (configuration not stated),-1.45% (inactive)
4,COc1ccccc1C1C(C(N)=O)=C(C)Nc2nc(CCCO)nn21 (configuration not stated),1.82% (inactive)
5,CCOCCCNC(=O)c1cn(CC(C)C)c(=O)c2c1c1ccccc1n2C,1.3% (inactive)
6,Cc1cccc(C(=O)Nc2nnc(S(=O)(=O)N3CCCCCC3)s2)c1,-16.7% (inactive)
7,COc1ccc2c(c1)C(=C(C#N)C#N)C(=O)N2CCc1ccccc1,-35.5% (active)
8,CC(=O)N(C1=C(Cl)C(=O)c2ccccc2C1=O)c1ccc(C(=O)O)cc1,-85.1% (active)
9,CC(=O)NC1CCN(CC(=O)Nc2nccs2)CC1,-1.15% (inactive)
10,COc1ccc(C2/C=C\CN(Cc3ccco3)C(C)C(=O)N2Cc2ccc(F)cc2)cc1 (configuration not stated),-1.36% (inactive)
11,CC(c1ccccn1)N(C)C(=O)c1ccc2nc(Cc3cccc(Cl)c3)oc2c1 (configuration not stated),1.38% (inactive)
12,CCOC(=O)c1cc2c(ccn2C)n1CC(=O)N1CCC(C)CC1,-41.2% (active)
13,COc1ccc(C2Nc3ccccc3C(=O)N2c2ccc(F)cc2)cc1Cn1nnc2ccccc21 (configuration not stated),2.84% (inactive)
14,C=CCc1ccccc1OCC(=O)N/N=C/c1ccccc1OCC,-30.1% (active)
15,CCOC(=O)c1cc2n(c1N)-c1ccccc1C2=O,-30.6% (active)
16,CC(=O)Nc1ccc(N2C(=O)C3C4C=CC(CC4)C3C2=O)cc1 (configuration not stated),-0.366% (inactive)
17,CCOC(=O)c1c(-c2ccc(C)cc2)csc1/N=C(\C)C1=C(O)c2ccccc2C1=O,3.5% (inactive)
18,Cc1ccccc1-n1nc(C)c2cc(C(=O)NC3CC3)sc21,5.2% (inactive)
19,O=C(Nc1cccc([N+](=O)[O-])c1)N1CCc2ccccc2C1,-5.24% (inactive)
20,O=C(CN1C(=O)c2ccccc2C1=O)NCc1ccc(C(=O)O)cc1,0.209% (inactive)
21,COc1ccc(NC(=O)CCn2ccnc2)c(OC)c1,5.46% (inactive)
22,COc1ccc(C2CC(O)(c3ccccc3)Oc3cc(C)cc(C)c32)cc1 (configuration not stated),-4.71% (inactive)
23,CC(C)(C)c1cc(C(=O)N/N=C/c2ccc([N+](=O)[O-])s2)n[nH]1,1.27% (inactive)
24,CC(=O)Nc1ccc(NC(=O)C2CCCN(S(=O)(=O)c3ccc(Cl)cc3)C2)cc1 (configuration not stated),1.51% (inactive)
25,COc1ccc(C(=O)N2CCC3(CC2)CCN(c2ccccn2)CC3)cc1,-4.93% (inactive)
26,O=c1c(O)c(Br)ccc2c(Br)c(O)c(O)c(O)c12,-45.3% (active)

# From PubChem BioAssay AID2472 (National Center for Advancing Translational Sciences (NCATS), 2010)
